A selection: hits, their analogues and other compounds. The true share with any hit is near 4.6%.
HIF-2a block = inhibitors of HIF-2a; 786-0 RCC cells HIF-2a reporter, luciferase luminescence, overnight; inhibition, % at 18.8 µM; 360,000 tested, 0.72% active; AID 624352;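 active = inhibition of the luminescence signal of 40% or more relative to plate controls, in a single-dose primary screen at 18.75 µM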
CF NFkB inh = inhibitors of cystic fibrosis induced NF-kB. KKLEB NF-kB-GFP reporter, PAF-induced, GFP fluorescence overnight. inhibition, % at 5 µM. 360,000 tested, 0.86% active. AID 588850;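 active = at least 50% inhibition at 5 µM, scaled per plate between neutral and stimulator controls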;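 note: PAF is a Pseudomonas aeruginosa culture filtrate used as stimulus; plate controls were PAF-stimulated DMSO wells for no effect and unstimulated DMSO wells for full effect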
Peg3 prom inh = inhibitors of Peg3 promoter; AID 588405; inhibition, % at 20 µM; HeLa PEG-Prom luciferase reporter, luminescence, overnight; 360,000 tested, 1.7% active;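 active = inhibition of at least 50% at 20 µM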
Mdm2-MdmX inh = disrupts the human Mdm2-MdmX interaction; O15151+Q00987; SaOS-2 split-luciferase Mdm2/MdmX complementation, luminescence; inhibition, % at 8 µM; 330,000 tested, 3% active; AID 485346;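 active = inhibition of at least 50% at 8 µM in the primary screen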
Target sequence (O15151 whole entry, looked up): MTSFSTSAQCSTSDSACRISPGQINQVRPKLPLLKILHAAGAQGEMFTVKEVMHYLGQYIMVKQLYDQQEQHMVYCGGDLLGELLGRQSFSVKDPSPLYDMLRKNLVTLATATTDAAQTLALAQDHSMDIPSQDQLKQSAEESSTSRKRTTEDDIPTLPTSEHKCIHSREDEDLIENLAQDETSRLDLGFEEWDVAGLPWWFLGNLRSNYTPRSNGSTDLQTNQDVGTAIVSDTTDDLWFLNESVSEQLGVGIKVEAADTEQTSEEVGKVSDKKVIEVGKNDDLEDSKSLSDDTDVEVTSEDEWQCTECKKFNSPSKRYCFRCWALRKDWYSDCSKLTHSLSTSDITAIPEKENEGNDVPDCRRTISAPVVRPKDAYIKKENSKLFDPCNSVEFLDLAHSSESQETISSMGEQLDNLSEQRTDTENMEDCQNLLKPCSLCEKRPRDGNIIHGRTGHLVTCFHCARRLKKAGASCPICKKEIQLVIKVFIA
Target sequence (Q00987 whole entry, looked up): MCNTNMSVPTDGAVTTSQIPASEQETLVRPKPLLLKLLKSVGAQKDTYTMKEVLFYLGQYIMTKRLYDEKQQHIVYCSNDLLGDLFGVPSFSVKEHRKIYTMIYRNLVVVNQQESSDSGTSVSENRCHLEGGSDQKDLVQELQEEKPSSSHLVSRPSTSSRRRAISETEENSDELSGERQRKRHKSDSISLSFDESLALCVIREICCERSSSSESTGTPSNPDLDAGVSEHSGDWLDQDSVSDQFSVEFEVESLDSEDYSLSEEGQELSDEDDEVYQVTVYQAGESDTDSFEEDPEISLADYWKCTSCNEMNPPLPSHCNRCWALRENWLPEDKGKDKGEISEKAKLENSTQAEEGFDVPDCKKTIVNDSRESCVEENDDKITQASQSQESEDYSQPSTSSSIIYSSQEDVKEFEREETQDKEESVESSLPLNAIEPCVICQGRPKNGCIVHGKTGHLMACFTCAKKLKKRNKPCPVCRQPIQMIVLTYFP
KKLEB cytotox = counter-screen for CF NF-kB inhibitors: cytotoxicity | KKLEB CF airway cells viability, ATPlite luminescence, overnight; active compounds read low; cells stimulated with P. aeruginosa culture filtrate | activity change (cytotoxicity), % at 5 µM | 360,000 tested, 0.36% active | AID 602141;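 active = corrected activity change at or below -50% at 5 µM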
ABHD5-PLIN5 inh = ABHD5-PLIN5 protein interaction inhibition. Q00G26+Q8WTS1. Split G. princeps luciferase complementation, luminescence, 4 h. inhibition, % at 4 µM. 360,000 tested, 0.78% active. AID 602281;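 active = inhibition above the mean inhibition across every tested compound plus 3 SD, cut at about 22% in these data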;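 note: 0% = DMSO only wells and the 100% control is not disclosed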
* hit, by the source's call; . = no result given.

SMILES	HIF-2a block	CF NFkB inh	Peg3 prom inh	Mdm2-MdmX inh	KKLEB cytotox	ABHD5-PLIN5 inh
C#CCOCCOCCOCCNc1nc(N2CCN(C(=O)CCCCCCCCCCNC(=O)[C@H]([C@@H](C)CC)n3cc(CCCCN=C(N)N)nn3)CC2)nc(N2CCN(C(=O)CCCCCCCCCCNC(=O)[C@H](CCCCN)n3cc(C)nn3)CC2)n1	.	.	.	18	.	.
COc1ccc(CNC(=O)COc2cc3c(c4oc(=O)cc(C)c24)CCC(C)(C)O3)c(OC)c1	-13	-11	31	.	-3	-7
Cc1ccc(C2/C(=C(/O)c3ccc(Br)cc3)C(=O)C(=O)N2Cc2ccco2)o1 (stereo not drawn)	-13	-12	-26	23	6	23*
Cc1ccc(C(=S)N2CCN(Cc3ccccc3)CC2)cc1	6	-12	12	-1	2	-7
COc1cccc(CNC(=O)c2ccc(NC(=O)C3=CSCCO3)cc2)c1	-134	7	-146	5	9	8
Cc1ccc(CN2CCC(C(=O)Nc3cccc(-c4cccc(F)c4)c3)CC2)o1	15	-3	12	27	7	11
CC(=O)Nc1ccc(NC(=O)c2ccc(S(=O)(=O)N(C)c3ccccc3)cc2)cc1	23	-14	15	30	11	-7
COc1ccc(Cc2nn3c(-c4ccccc4Br)nnc3s2)cc1	-31	53*	-5	32	-8	8
CC1=C(C(=O)N(C)C)CC(CC(=O)NCCCN(C)C)C(=O)N1CCC1=CCCCC1 (stereo not drawn)	-4	-32	-7	.	13	6
COc1cc(/C=C2/C(=O)c3cccc([N+](=O)[O-])c3C2=O)c(Br)cc1O	96*	41	110*	.	-26	16
COC(=O)C1OC(OC2CC[C@]3(C)C(CC[C@@]4(C)[C@@H]3CC=C3[C@@H]5CC(C)(C)CC[C@]5(C(=O)OC5OC(CO)C(O)C(O)C5O)CC[C@]34C)C2(C)C)C(O)C(O)C1O[C@H]1OCC(O)C(O)C1O (stereo partly drawn)	11	25	1	13	7	33*
COC(C[C@@H]1O[C@@H]1[C@@H](O)COCc1ccccc1)OC	8	11	-7	-13	-8	8
COC(=O)c1cc(S(=O)(=O)Nc2cccc(OC)c2)cn1C	9	1	52*	23	-2	1
COC(=O)CCCn1c(C)cc(C(=O)CCl)c1C	21	23	51*	41	21	6
CCN(CC)S(=O)(=O)c1cc(NC(=O)C2CC(=O)N(Cc3ccccc3)C2)ccc1Cl (stereo not drawn)	14	19	16	42	-19	-4
Cc1nc2ccccc2c(=O)n1/N=C/c1c(O)ccc2ccccc12	-6	8	9	31	3	-5
CCCN(CCC)CCCNC(=S)Nc1ccc2nc(N3CCN(C)CC3)cc(C)c2c1	9	3	7	38	-7	3
COc1ccc(N2CCCn3c2nc2c3c(=O)n(CCc3ccccc3)c(=O)n2C)cc1	6	-8	52*	26	-5	2
Cc1ccc(C2CC(C(F)F)n3ncc(C(=O)Nc4cnn(Cc5ccccc5C)c4)c3N2)cc1 (stereo not drawn)	-6	19	61*	29	-16	13
C[C@@H]1CN([C@H](C)CO)C(=O)CCCn2cc(nn2)CO[C@H]1CN(C)C(=O)Nc1ccc(-c2cccs2)cc1	-15	-24	-3	.	8	-12
Cc1ccccc1N1CC(C(=O)N2CCCCCC2)CC1=O (stereo not drawn)	-16	-12	-11	-3	-3	0
CN(C)S(=O)(=O)c1cccc(-n2sc3ccccc3c2=O)c1	-22	30	-58	9	-9	47*
CC(=O)OCC(=O)[C@@]1(OC(C)=O)[C@@H](C)C[C@H]2[C@@H]3C[C@H](F)C4=CC(=O)C=C[C@]4(C)[C@@]3(F)[C@@H](O)C[C@@]21C	24	77*	-5	-20	31	-6
CCC1(O)C(=O)OCc2c1cc1n(c2=O)Cc2cc3c(N)cccc3nc2-1 (stereo not drawn)	37	86*	69*	.	-17	-6
COc1ccc(-c2nnc3n2N=C(C)CS3)cc1	-2	11	-8	16	-6	-1
SMILES	HIF-2a block	CF NFkB inh	Peg3 prom inh	Mdm2-MdmX inh	KKLEB cytotox	ABHD5-PLIN5 inh
N=C(N)c1ccc(N=Nc2c(O)ccc3c2[nH]c2ccccc23)cc1	-11	0	98*	.	6	6
C[C@@H]1CN([C@@H](C)CO)C(=O)CCCn2nncc2CO[C@H]1CN(C)S(=O)(=O)c1cccc(F)c1	3	-4	-10	.	-11	-5
CC1(C)CC(C(CCN(Cc2ccccc2)C(=O)c2ccco2)c2ccc(F)cc2)CCO1 (stereo not drawn)	-12	16	51*	.	-9	2
COCC(=O)Nc1ccc2c(c1)[C@@H]1C[C@H](CC(=O)OC)O[C@H](CO)[C@@H]1O2	9	-8	6	.	5	2
O=C(OCc1ccccc1)c1cccc(-c2nnc(-c3ccccc3)o2)c1	11	-12	-112	12	6	2
O=C(Nc1ccccc1SCC1CSc2nc3ccccc3c(=O)n21)c1ccccc1 (stereo not drawn)	5	4	8	15	-7	1
Oc1c(Cl)cc(Cl)cc1/C=N/NC(=S)NC1CC2C=CC1C2 (stereo not drawn)	-6	50*	29	37	-72*	-8
O=C(Nc1cccnc1)c1cccc(-c2cc3ccccc3oc2=O)c1	-15	3	-13	-2	-3	-6
CC1(C(=O)NCc2ccc3c(c2)OCO3)CCN1C(=O)C1(c2ccc(Cl)cc2)CC1 (stereo not drawn)	15	-14	4	.	14	5
CCc1ccc(C(=O)c2cncc(Br)c2)cc1	-179	43	-204	22	-12	6
O=C(C[C@H]1C/C=C\CC[C@H](Cc2ccc(F)cc2)C(=O)O[C@@H](c2ccccc2)CNC1=O)N[C@@H](CO)Cc1ccccc1	17	14	66*	44	4	-5
COc1ccc(C(=O)CC(=O)C(=O)Nc2ccc(Cl)cc2)cc1	8	-2	6	.	-4	-4
O=C(NC(c1ccc(F)cc1)c1ccc2ccccc2n1)C1CCN(CCOc2ccc(Cl)cc2)CC1 (stereo not drawn)	-11	5	96*	.	-19	12
COc1ccccc1NC(=O)Nc1nc(C(N)C(C)C)cs1 (stereo not drawn)	-40	34	-31	.	-27	15
COc1ccc(C(C)=O)cc1COc1cccnc1[N+](=O)[O-]	-13	11	-9	32	-7	3
Cc1ccsc1/C=N/NC(=O)c1nnn(-c2nonc2N)c1-c1ccccc1	-10	40	-21	16	-20	-6
Cc1nc(SCC(=O)N2CCN(c3ccccc3)CC2)c2oc3ccccc3c2n1	36	7	56*	36	-3	2
CN(C(=O)CSc1nc2ccccc2n1C)C1CCS(=O)(=O)C1 (stereo not drawn)	-4	6	68*	-23	-11	-7
COC(=O)C1=C(C)N(Cc2ccc(C)cc2)C(=O)/C1=C\c1cc(OC)c(OC)c(OC)c1	51*	23	-17	5	-1	16
Cc1cccc2sc(N(CCCN(C)C)C(=O)c3ccc(C(=O)c4ccccc4)cc3)nc12	-5	29	86*	45	6	13

Screening data: PubChem BioAssay, several laboratories
